Measurements from the supplement of paper PMC7726561.
In all, about 1,400 sequences were measured (“thermal melting temperature (Tm) of peptide-HLA complex”: median about 60, lowest 2% from about 45 on). Only a selection was taken, and the lowest values are over-represented in it overall.

B1: unnamed (peptide)
chain: MPYSNGRPAL
B2: unnamed (peptide)
chain: HPRSPNVLSV
B3: unnamed (peptide)
chain: AVDPNRAVPL
B4: unnamed (peptide)
chain: GPHVPFTVF
B5: unnamed (peptide)
chain: GPRSAQVAQSL
B6: unnamed (peptide)
chain: SPRALTQPLGL
B7: unnamed (peptide)
chain: RPTEGVQAL
B8: unnamed (peptide)
chain: VIAPVRAVL
B9: unnamed (peptide)
chain: VARPLSTAL
B10: unnamed (peptide)
chain: HPVVSSVPL
B11: unnamed (peptide)
chain: RPYGVGLLI
B12: unnamed (peptide)
chain: IPSIRNGIL
B13: unnamed (peptide)
chain: SPRTPVSPVKF
B14: unnamed (peptide)
chain: SPRAPVSPLKF
B15: unnamed (peptide)
chain: WPHPPGPFL
B16: unnamed (peptide)
chain: SPIYISRII
B17: unnamed (peptide)
chain: RPFERTITM
B18: unnamed (peptide)
chain: QPATPGLGM
B19: unnamed (peptide)
chain: APSGTRVVQVL
B20: unnamed (peptide)
chain: KPRPIIPML
B21: unnamed (peptide)
chain: IPTKKSQVF
B22: unnamed (peptide)
chain: YPFFRGVTI
B23: unnamed (peptide)
chain: HPRAPVLL
B24: unnamed (peptide)
chain: TPEEVRLPL
B25: unnamed (peptide)
chain: RPTGGVGAV
B26: unnamed (peptide)
chain: SPANLPAVL
B27: unnamed (peptide)
chain: FPRAPSTSDSV
B28: unnamed (peptide)
chain: TPLGTRSGL
B29: unnamed (peptide)
chain: SPNLRLLDL
B30: unnamed (peptide)
chain: LPSPSPRISL
B31: unnamed (peptide)
chain: GSISRIYL
B32: unnamed (peptide)
chain: NVRPPNTAL
B33: unnamed (peptide)
chain: APYSRPKQL
B34: unnamed (peptide)
chain: APRGTGIVSA
B35: unnamed (peptide)
chain: IPRGADNLVAI
B36: unnamed (peptide)
chain: VPRPPSLLATL
B37: unnamed (peptide)
chain: FPQHTIASL
B38: unnamed (peptide)
chain: GPRNVLLFL
B39: unnamed (peptide)
chain: TPQQGAQTSL
B40: unnamed (peptide)
chain: TPQGFRSTL
B41: unnamed (peptide)
chain: YLRDTLLAL
B42: unnamed (peptide)
chain: VPEVTKPSL
B43: unnamed (peptide)
chain: SPRPALPALL
B44: unnamed (peptide)
chain: APILRARLLPL
B45: unnamed (peptide)
chain: YPKRPLLGL
B46: unnamed (peptide)
chain: YIDEGRLVL
B47: unnamed (peptide)
chain: GPRSSLRVL
B48: unnamed (peptide)
chain: FPRSVVEFL
B49: unnamed (peptide)
chain: LPTSPGPAL
B50: unnamed (peptide)
chain: LPAPKGPAL
B51: unnamed (peptide)
chain: KPNHTLVLL
B52: unnamed (peptide)
chain: RPADSMLNVL
B53: unnamed (peptide)
chain: RPAPLVQQL
B54: unnamed (peptide)
chain: APREHPFVL
B55: unnamed (peptide)
chain: LPRTIFPTSTI
B56: unnamed (peptide)
chain: LPHSATVTL

molecular target: HLA-B*07:02; assay: thermal melting temperature (Tm) of peptide-HLA complex; higher = more thermostable pHLA complex; conditions: C1R-B*07:02
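Also: lysates heated 10 min at 37–73 °C, complexes pulled down with pan-HLA I antibody, peptide signal by DIA-MS relative to 37 °C, Tm where half the complex is unfolded.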

| Sequence | thermal melting temperature |
| --- | --- |
| B53 | 58.3 °C |
| B2 | 57.6 °C |
| B47 | 58.9 °C |
| B20 | 60.7 °C |
| B16 | 58.8 °C |
| B28 | 55.6 °C |
| B5 | 40.4 °C |
| B1 | 58.2 °C |
| B40 | 60 °C |
| B22 | 61.8 °C |
| B4 | 62.3 °C |
| B36 | 62.9 °C |
| B26 | 62.6 °C |
| B27 | 57.1 °C |
| B11 | 59 °C |
| B29 | 63.4 °C |
| B45 | 61.3 °C |
| B43 | 60.2 °C |
| B15 | 62.3 °C |

| Sequence | thermal melting temperature |
| --- | --- |
| B44 | 47.3 °C |
| B55 | 62.8 °C |
| B56 | 60.7 °C |
| B7 | 54.3 °C |
| B21 | 58.9 °C |
| B52 | 62 °C |
| B34 | 57.4 °C |
| B48 | 62 °C |
| B19 | 41.4 °C |
| B35 | 61.8 °C |
| B32 | 56.8 °C |
| B13 | 59.3 °C |
| B31 | 41.4 °C |
| B17 | 56.5 °C |
| B54 | 61 °C |
| B46 | 51.6 °C |
| B3 | 60.5 °C |
| B25 | 54.3 °C |
| B24 | 62.1 °C |

| Sequence | thermal melting temperature |
| --- | --- |
| B9 | 59.6 °C |
| B6 | 61.2 °C |
| B49 | 40.6 °C |
| B51 | 59.2 °C |
| B30 | 60.6 °C |
| B37 | 58.7 °C |
| B12 | 62.8 °C |
| B39 | 40.5 °C |
| B14 | 59.5 °C |
| B42 | 57.6 °C |
| B50 | 57.9 °C |
| B41 | 53.6 °C |
| B8 | 59.2 °C |
| B10 | 57.8 °C |
| B23 | 59.5 °C |
| B33 | 61.5 °C |
| B38 | 55.1 °C |
| B18 | 57 °C |
